Active and inactive are the calls of the source. How the source made its calls: active means hit-call score of the fitted dose curve at least 0.9, where 1 is the maximum; inactive means score below 0.9.
What was measured:
[1] = ATG_GLI_CIS: Attagene CIS-FACTORIAL HepG2 Assay for human Zinc Finger Protein GLI1 (AID 2282945); details: HepG2, Attagene cis-factorial reporter mRNA, GLI element; actives raise or lower the signal
Procedure, shortened: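 Bidirectional curve fits relative to DMSO, using reporter mRNA levels from RT-PCR plus capillary electrophoresis. Cells were HepG2 transiently carrying cis-regulated reporter constructs, harvested 24 h after dosing.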

[2] = biological target: Bile acid receptor (Homo sapiens) (UniProt Q96RI1); test: ATG_IR1_CIS: Attagene CIS-FACTORIAL HepG2 Assay for human Nuclear Receptor Subfamily 1 Group H Member 4 (NR1H4), IR1 submotif (AID 2282946); details: IR1 reporter transcription, actives raise or lower the signal
Bile acid receptor (Homo sapiens), sequence (Q96RI1 whole entry, looked up): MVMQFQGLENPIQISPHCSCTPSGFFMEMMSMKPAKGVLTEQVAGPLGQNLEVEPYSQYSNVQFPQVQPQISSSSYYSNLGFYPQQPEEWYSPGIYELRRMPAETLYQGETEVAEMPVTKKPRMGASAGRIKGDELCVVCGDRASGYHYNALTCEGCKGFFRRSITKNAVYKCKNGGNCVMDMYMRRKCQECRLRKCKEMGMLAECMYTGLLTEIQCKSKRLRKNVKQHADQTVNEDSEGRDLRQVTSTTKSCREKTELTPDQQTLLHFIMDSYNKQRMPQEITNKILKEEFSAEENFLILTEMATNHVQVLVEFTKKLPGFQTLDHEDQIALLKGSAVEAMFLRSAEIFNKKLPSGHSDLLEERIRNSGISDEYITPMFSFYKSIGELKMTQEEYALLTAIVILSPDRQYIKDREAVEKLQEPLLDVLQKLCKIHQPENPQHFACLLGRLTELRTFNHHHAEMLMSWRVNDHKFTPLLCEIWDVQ
Procedure, shortened: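 HepG2 cells transiently transfected with multiplexed cis-element reporter units read endogenous transcription factor activity. After 24 h compound exposure, reporter mRNA was quantified by RT-PCR, fluorescent labelling, HpaI digestion and capillary electrophoresis; bidirectional fitting versus DMSO baseline.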

[3] = ATG_GRE_CIS: Attagene CIS-FACTORIAL HepG2 Assay for human Glucocorticoid Response Elements (GRE) (AID 2282947); details: HepG2 GRE cis-reporter, Attagene multiplex mRNA; actives raise or lower the signal
Procedure, shortened: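 Reporter transcripts read by RT-PCR with capillary electrophoresis fluorescence after a 24 h chemical exposure of HepG2 cells transiently transfected with multiple cis-element reporter units. Gain or loss fitted against DMSO.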

[4] = ATG_M_32_CIS: Attagene CIS-FACTORIAL HepG2 Assay for M32 Transcription Factor (Internal Marker) (AID 2282949); details: HepG2 Attagene cis-factorial M32 reporter, mRNA; actives raise or lower the signal;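 further: background control marker of the multiplexed CIS panel rather than a real target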
Procedure, shortened: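 HepG2 transfectants (cis-regulated reporter transcription units) dosed 24 h. Reporter mRNA by RT-PCR plus CE, analysed as gain or loss relative to DMSO.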

[5] = ATG_M_06_CIS: Attagene CIS-FACTORIAL HepG2 Assay for M06 Transcription Factor (Internal Marker) (AID 2282950); details: HepG2 Attagene CIS-FACTORIAL M06 internal marker reporter; actives raise or lower the signal
Procedure, shortened: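 Cells (HepG2, transiently carrying cis-driven reporter units) receive chemical for 24 h before RNA isolation. Reporter cDNA is PCR-amplified, FAM-labelled by primer extension, HpaI-digested and sized on a capillary analyser.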

[6] = biological target: Hypoxia-inducible factor 1-alpha (Homo sapiens) (UniProt Q16665); test: ATG_HIF1a_CIS: Attagene CIS-FACTORIAL HepG2 Assay for human Hypoxia Inducible Factor 1 (HIF1A) (AID 2282951); details: HepG2 Attagene cis-factorial HIF1a reporter transcription; actives raise or lower the signal
Hypoxia-inducible factor 1-alpha (Homo sapiens), sequence (Q16665 whole entry, looked up): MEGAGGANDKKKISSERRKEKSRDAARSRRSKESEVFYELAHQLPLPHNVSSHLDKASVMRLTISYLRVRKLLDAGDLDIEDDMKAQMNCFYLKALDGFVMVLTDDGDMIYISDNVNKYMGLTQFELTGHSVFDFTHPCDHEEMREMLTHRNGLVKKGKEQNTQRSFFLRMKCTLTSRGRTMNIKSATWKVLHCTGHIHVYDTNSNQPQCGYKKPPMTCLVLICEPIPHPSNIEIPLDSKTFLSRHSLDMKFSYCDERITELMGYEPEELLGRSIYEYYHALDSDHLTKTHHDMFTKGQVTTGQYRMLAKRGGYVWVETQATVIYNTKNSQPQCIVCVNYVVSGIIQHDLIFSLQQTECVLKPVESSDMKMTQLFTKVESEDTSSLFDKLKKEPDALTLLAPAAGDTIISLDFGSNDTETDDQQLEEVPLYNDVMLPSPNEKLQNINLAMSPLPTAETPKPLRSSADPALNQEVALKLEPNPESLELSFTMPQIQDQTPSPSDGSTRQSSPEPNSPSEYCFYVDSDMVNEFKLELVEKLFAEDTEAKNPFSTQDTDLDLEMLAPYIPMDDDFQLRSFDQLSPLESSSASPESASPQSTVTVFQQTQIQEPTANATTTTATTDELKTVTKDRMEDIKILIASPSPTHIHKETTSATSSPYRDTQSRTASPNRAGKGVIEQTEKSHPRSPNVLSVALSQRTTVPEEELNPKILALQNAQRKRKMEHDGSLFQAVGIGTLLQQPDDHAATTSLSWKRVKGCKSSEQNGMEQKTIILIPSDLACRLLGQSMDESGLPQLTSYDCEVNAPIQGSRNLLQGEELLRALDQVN
Procedure, shortened: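 In this multiplexed cell assay, HepG2 cells bearing transfected cis reporters are dosed for 24 h and reporter mRNA is read by RT-PCR plus capillary electrophoresis; signal increases and decreases are both scored against DMSO.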

[7] = biological target: Hepatocyte nuclear factor 6 (Homo sapiens) (UniProt Q9UBC0); test: ATG_HNF6_CIS: Attagene CIS-FACTORIAL HepG2 Assay for human Hepatocyte Nuclear Factor 6 (HNF6) (AID 2282952); details: HepG2 Attagene cis-factorial HNF6 reporter transcription; actives raise or lower the signal
Hepatocyte nuclear factor 6 (Homo sapiens), sequence (Q9UBC0 whole entry, looked up): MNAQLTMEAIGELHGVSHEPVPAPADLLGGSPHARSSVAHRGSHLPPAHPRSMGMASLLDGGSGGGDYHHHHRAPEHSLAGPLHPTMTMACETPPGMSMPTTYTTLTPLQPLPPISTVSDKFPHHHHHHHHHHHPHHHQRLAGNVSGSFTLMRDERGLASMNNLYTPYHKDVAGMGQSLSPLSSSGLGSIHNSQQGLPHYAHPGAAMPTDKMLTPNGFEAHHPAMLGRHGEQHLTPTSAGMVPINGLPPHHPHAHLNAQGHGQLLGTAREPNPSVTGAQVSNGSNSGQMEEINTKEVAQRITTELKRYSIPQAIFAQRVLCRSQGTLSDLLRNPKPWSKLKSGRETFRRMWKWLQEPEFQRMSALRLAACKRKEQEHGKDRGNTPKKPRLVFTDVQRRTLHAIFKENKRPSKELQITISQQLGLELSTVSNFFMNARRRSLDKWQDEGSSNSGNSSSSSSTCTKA
Procedure, shortened: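 Endogenous factor activity read in transiently transfected HepG2 via promoter-regulated reporter transcripts. RNA harvested 24 h post-dosing, reverse-transcribed, PCR-amplified, FAM-labelled, HpaI-digested and resolved by capillary electrophoresis; fitted in both directions against DMSO.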

[8] = ATG_MRE_CIS: Attagene CIS-FACTORIAL HepG2 Assay for human Metal Responsive Element (MRE) (AID 2282954); details: HepG2 MRE cis-reporter transcription, Attagene multiplex; actives raise or lower the signal
Procedure, shortened: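 Endogenous MRE-dependent transcription read as reporter mRNA in transiently transfected human HepG2 cells at 24 h. RNA reverse-transcribed, PCR-amplified, labelled and resolved by capillary electrophoresis; gain or loss relative to DMSO.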

[9] = ATG_PBREM_CIS: Attagene CIS-FACTORIAL HepG2 Assay for human Phenobarbital-responsive Enhancer Module (PBREM) (AID 2282955); details: HepG2 PBREM cis-reporter, Attagene multiplexed transcription; actives raise or lower the signal
Procedure, shortened: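 After a 24 h incubation with test chemical, transfected HepG2 cells yield total RNA; reporter-specific RT-PCR products are fluorescently labelled, HpaI-digested and resolved by capillary electrophoresis against ROX size standards.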

[10] = biological target: Paired box protein Pax-6 (Homo sapiens) (UniProt P26367); test: ATG_Pax6_CIS: Attagene CIS-FACTORIAL HepG2 Assay for human Paired Box 6 (PAX6) (AID 2282956); details: HepG2 CIS-FACTORIAL PAX6 reporter transcription, RNA readout; actives raise or lower the signal
Paired box protein Pax-6 (Homo sapiens), sequence (P26367 whole entry, looked up): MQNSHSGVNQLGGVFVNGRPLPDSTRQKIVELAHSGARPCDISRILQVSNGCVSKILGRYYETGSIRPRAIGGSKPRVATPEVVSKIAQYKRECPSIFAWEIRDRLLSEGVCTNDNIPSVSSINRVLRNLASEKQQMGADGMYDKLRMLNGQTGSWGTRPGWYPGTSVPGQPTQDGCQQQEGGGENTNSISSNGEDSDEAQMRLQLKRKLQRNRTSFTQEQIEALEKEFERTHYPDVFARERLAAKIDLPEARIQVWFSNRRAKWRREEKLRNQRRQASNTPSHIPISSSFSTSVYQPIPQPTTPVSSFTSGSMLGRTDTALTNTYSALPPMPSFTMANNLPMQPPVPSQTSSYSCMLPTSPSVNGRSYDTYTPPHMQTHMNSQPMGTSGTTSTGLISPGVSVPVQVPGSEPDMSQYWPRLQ
Procedure, shortened: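 Fluorescent RT-PCR products separated by capillary electrophoresis report PAX6-linked promoter mRNA in HepG2 cells 24 h post-dose. Curves fitted bidirectionally, DMSO as negative control.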

[11] = ATG_PXRE_CIS: Attagene CIS-FACTORIAL HepG2 Assay for human Pregnane X Receptor Element (PXRE) (AID 2282957); details: HepG2 Attagene CIS-FACTORIAL PXRE reporter, mRNA; actives raise or lower the signal
Procedure, shortened: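 Reporter transcripts under endogenous PXR-responsive cis-regulation quantified from total RNA of transfected HepG2 cells 24 h post-dosing, via RT-PCR with fluorescent primer extension and capillary electrophoresis. Gain or loss of signal fitted against DMSO baseline.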

[12] = ATG_PPRE_CIS: Attagene CIS-FACTORIAL HepG2 Assay for human Peroxisome Proliferator-activated Response Element (PPRE) (AID 2282958); details: HepG2 PPRE cis-element reporter, Attagene transcription factor profiling; actives raise or lower the signal
Procedure, shortened: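 Multiplexed reporter transcription units under cis-regulatory promoters were transfected into HepG2 cells to capture endogenous factor activity. A 24 h incubation preceded RNA isolation and fluorescent RT-PCR fragment analysis.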

[13] = ATG_RORE_CIS: Attagene CIS-FACTORIAL HepG2 Assay for human RAR-related Orphan Receptor Element (RORE) (AID 2282959); details: HepG2 Attagene cis-factorial RORE reporter, mRNA; actives raise or lower the signal
Procedure, shortened: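 Fluorescence intensity of reporter-specific cDNA fragments, separated by capillary electrophoresis, gives the signal. Source: HepG2 liver cells transiently transfected with cis-element reporters and exposed 24 h; DMSO-normalized bidirectional fit.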

[14] = ATG_Sox_CIS: Attagene CIS-FACTORIAL HepG2 Assay for human SRY-box transcription factor (SOX) (AID 2282960); details: HepG2 Attagene cis-factorial SOX reporter, mRNA; actives raise or lower the signal
Procedure, shortened: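 After 24 h of chemical treatment, transfected HepG2 reporter cells are lysed for total RNA. Transcript levels come from RT-PCR with labelled primer extension and capillary electrophoresis, analysed bidirectionally versus DMSO.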

[15] = biological target: Transcription factor Sp1 (Homo sapiens) (UniProt P08047); test: ATG_Sp1_CIS: Attagene CIS-FACTORIAL HepG2 Assay for human Specificity Protein 1 (Sp1) (AID 2282961); details: HepG2 Sp1 cis-reporter transcription, actives raise or lower the signal
Transcription factor Sp1 (Homo sapiens), sequence (P08047 whole entry, looked up): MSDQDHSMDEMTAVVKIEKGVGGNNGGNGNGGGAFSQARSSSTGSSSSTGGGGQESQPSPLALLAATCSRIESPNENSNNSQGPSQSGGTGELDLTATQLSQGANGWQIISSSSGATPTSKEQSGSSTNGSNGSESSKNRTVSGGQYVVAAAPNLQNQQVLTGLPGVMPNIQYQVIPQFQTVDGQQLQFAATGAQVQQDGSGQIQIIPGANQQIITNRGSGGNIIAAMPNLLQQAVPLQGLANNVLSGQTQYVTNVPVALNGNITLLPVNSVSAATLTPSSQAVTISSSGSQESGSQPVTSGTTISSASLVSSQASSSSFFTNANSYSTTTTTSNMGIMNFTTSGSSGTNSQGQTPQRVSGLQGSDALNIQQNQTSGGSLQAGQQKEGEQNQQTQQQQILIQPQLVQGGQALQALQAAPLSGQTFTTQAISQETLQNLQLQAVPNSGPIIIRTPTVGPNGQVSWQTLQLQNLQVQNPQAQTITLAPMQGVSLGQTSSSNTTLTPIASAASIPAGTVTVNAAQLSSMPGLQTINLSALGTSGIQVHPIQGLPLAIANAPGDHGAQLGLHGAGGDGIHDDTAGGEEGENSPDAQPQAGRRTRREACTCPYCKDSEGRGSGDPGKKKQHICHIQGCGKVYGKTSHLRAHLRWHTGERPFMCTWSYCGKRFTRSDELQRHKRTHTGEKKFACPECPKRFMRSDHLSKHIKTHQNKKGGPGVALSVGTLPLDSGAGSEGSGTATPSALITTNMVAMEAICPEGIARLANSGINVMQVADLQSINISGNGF
Procedure, shortened: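 Sp1-driven reporter mRNA, read as capillary electrophoresis fluorescence after RT-PCR, in transiently transfected HepG2 cells dosed for 24 h; signal change in either direction relative to DMSO.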

[16] = biological target: Signal transducer and activator of transcription 3 (Homo sapiens) (UniProt P40763); test: ATG_STAT3_CIS: Attagene CIS-FACTORIAL HepG2 Assay for human Signal Transducer and Activator of Transcription 3 (STAT3) (AID 2282963); details: HepG2, Attagene cis-factorial STAT3 reporter transcription; actives raise or lower the signal
Signal transducer and activator of transcription 3 (Homo sapiens), sequence (P40763 whole entry, looked up): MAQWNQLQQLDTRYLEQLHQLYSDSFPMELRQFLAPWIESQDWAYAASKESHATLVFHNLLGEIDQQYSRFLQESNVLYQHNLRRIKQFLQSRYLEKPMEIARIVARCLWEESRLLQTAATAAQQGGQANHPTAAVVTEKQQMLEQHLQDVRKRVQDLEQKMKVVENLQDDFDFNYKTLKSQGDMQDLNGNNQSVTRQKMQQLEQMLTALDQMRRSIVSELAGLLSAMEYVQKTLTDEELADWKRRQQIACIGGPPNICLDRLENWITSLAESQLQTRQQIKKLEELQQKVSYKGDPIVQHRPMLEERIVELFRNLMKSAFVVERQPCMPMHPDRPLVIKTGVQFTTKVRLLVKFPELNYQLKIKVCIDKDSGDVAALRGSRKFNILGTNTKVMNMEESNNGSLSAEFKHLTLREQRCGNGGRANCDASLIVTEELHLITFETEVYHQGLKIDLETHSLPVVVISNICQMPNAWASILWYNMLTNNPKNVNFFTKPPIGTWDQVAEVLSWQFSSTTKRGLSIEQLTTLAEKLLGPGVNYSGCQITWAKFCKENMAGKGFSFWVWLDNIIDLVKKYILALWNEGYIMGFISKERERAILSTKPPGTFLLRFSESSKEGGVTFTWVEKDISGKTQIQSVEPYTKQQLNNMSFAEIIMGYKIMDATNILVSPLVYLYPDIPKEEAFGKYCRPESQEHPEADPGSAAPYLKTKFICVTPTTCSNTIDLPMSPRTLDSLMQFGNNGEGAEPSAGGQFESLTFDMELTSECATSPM
Procedure, shortened: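 Readout is reporter transcript quantified by RT-PCR and capillary electrophoresis, with 6-FAM primer extension and HpaI digestion. Total RNA is taken 24 h after dosing transiently transfected HepG2 carrying cis-regulated reporter units. Bidirectional fit against DMSO.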

[17] = ATG_TA_CIS: Attagene CIS-FACTORIAL HepG2 Assay for human TA Basal Promoter (AID 2282964); details: HepG2 Attagene CIS-factorial TA basal promoter reporter; actives raise or lower the signal
Procedure, shortened: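 Background internal-marker endpoint from a 52-component HepG2 cis-reporter panel. Cells treated 24 h; reporter transcripts quantified via RT-PCR and CE fluorescence against DMSO baseline.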

[18] = biological target: Heat shock factor protein 1 (Homo sapiens) (UniProt Q00613); test: ATG_HSE_CIS: Attagene CIS-FACTORIAL HepG2 Assay for human Heat Shock Transcription Factor 1 (HSE) (AID 2282953); details: HepG2 HSE cis-reporter, Attagene RNA transcription; actives raise or lower the signal
Heat shock factor protein 1 (Homo sapiens), sequence (Q00613 whole entry, looked up): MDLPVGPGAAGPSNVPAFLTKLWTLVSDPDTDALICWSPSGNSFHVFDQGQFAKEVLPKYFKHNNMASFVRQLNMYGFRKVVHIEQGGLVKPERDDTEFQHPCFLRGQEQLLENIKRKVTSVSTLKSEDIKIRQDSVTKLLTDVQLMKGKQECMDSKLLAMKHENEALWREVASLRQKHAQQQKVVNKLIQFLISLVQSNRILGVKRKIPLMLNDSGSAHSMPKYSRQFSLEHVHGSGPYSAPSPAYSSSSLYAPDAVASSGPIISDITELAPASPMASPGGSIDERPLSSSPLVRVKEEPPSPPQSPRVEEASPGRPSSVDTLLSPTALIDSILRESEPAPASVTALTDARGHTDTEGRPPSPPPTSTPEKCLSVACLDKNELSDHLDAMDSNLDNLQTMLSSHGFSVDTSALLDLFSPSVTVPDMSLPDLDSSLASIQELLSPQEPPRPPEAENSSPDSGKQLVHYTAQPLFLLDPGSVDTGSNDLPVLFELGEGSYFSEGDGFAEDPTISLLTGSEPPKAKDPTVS
Procedure, shortened: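 Liver-derived HepG2 cells carry transiently introduced multiple reporter units governed by cis promoters. Reporter RNA measured 24 h post-dose through reverse transcription, PCR amplification, fluorescent labelling and capillary electrophoresis, normalised to DMSO.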

[19] = ATG_SREBP_CIS: Attagene CIS-FACTORIAL HepG2 Assay for human Sterol Regulatory Element Binding (SREBP) (AID 2282962); details: HepG2 Attagene cis-factorial SREBP reporter, mRNA; actives raise or lower the signal
Procedure, shortened: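 Endogenous factor activity is measured in HepG2 through multiplexed reporter units under cis-element control. Following a 24 h incubation, reporter transcripts are reverse-transcribed, PCR-amplified and sized by capillary electrophoresis; activity is fitted in both directions relative to DMSO.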

Measured: AC50

N#CCCOCCC#N
not listed: [18] | [19]
inactive: all other assays above

COc1ccccc1C=O
active: [6] 27.7 µM
not listed: [19]
inactive: all other assays above

Brc1nc2ccccc2s1
active: [6] 125 µM | [18] 89.7 µM | [12] 18.1 µM
not listed: [15] | [19]
inactive: all other assays above

O=C(c1ccccc1)c1ccc(O)cc1O
not listed: [11]
inactive: all other assays above

O=C(Cl)C(F)(F)C(F)(F)C(F)(F)C(F)(F)C(F)(F)C(F)(F)C(F)(F)F
active: [12] 69.5 µM
not listed: [11] | [18]
inactive: all other assays above

CCCCCCCCCCCCCC[P+](CCCC)(CCCC)CCCC
active: [8] 0.871 µM | [10] 0.81 µM | [19] 1.24 µM
not listed: [5] | [9] | [15] | [18]
inactive: all other assays above

CC(=O)CCC(C)C
active: [11] 52.9 µM
not listed: [15]
inactive: all other assays above

CCc1cc(Cc2cc(CC)c(N)c(CC)c2)cc(CC)c1N
active: [1] 60.5 µM | [7] 56.6 µM | [18] 60 µM | [8] 26.1 µM | [10] 33.4 µM | [11] 1.1 µM | [14] 29.3 µM | [19] 3.95 µM
not listed: [6] | [9]
inactive: all other assays above

COC(=O)c1ccc(C=O)cc1
not listed: [5]
inactive: all other assays above

O=C(O)C(F)(F)C(F)(F)C(F)(F)OC(F)(C(F)(F)F)C(F)(F)F
active: [12] 45.9 µM
not listed: [5] | [9] | [11] | [18]
inactive: all other assays above

COCCC(=O)OC
not listed: [6] | [11] | [15] | [19]
inactive: all other assays above

CCn1c2ccccc2c2ccccc21
active: [8] 73.9 µM | [11] 26.2 µM | [15] 167 µM | [19] 153 µM
not listed: [9]
inactive: all other assays above

C=C(C)C(=O)OCC(F)(F)C(F)(F)C(F)(F)C(F)F
not listed: [5] | [6] | [11] | [15]
inactive: all other assays above

O=S(=O)(O)CCC(F)(F)C(F)(F)C(F)(F)C(F)(F)F
not listed: [5] | [9]
inactive: all other assays above

CCCCCCCCCc1ccc(OCCO)cc1
active: [1] 21.4 µM | [3] 19.2 µM | [4] 21.7 µM | [8] 13.3 µM | [10] 24.3 µM | [11] 0.64 µM | [15] 13.3 µM | [16] 19.5 µM
not listed: [6] | [18] | [19]
inactive: all other assays above
